Measured potencies and affinities stand elsewhere. The source made the active and inactive calls. The rule behind the calls is not given here.
assay: toxicity toward HepG2 liver cells – cell-based, plate reader, cherry-pick, antagonist series, cytotoxicity control, dose response (AID 743416); conditions: series mostly up to 26 µM; activity change, negative = cytotoxicity: at the top concentration;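 note: 0% = neutral control wells and -100% = positive control wells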

SMILES | activity change, negative = cytotoxicity
N#C[C@@H]1[C@H](c2ccc(C#Cc3ccccc3F)cc2)[C@@H](CO)N1C(=O)C1CC1 | -38.9% [at 23.5 µM] (inactive)
Cc1cccc(-c2ccc([C@H]3[C@@H](CO)N4CCCCN(C(=O)c5cccnc5)C[C@@H]34)cc2)c1 | 26.7% (inactive)
COC(=O)c1ccc2nc(-c3ccc4c(c3)OCO4)cn2c1 | -13.6% (inactive)
Cc1ccccc1C(=O)Nc1ccc2c(c1)OCCO2 | -9.68% (inactive)
COc1ccc(-c2cn3cc(C)ccc3n2)cc1F | -3.65% (inactive)
Cc1ccc(-n2[nH]c(=O)c(-c3ccccn3)c2C)cc1 | -8.38% (inactive)
C[C@H](CO)N1C[C@H](C)[C@H](CN(C)S(=O)(=O)c2ccc(C(F)(F)F)cc2)OCc2ccccc2-c2c(n(C)c3ccccc23)C1=O | -43% (inactive)
O=C(Cc1ccncc1)NCC[C@H]1CC[C@H](NC(=O)C2CCCC2)[C@H](CO)O1 | 4.24% (inactive)
C[C@H](CO)N1C[C@H](C)[C@H](CN(C)C(=O)Nc2ccccc2)OCCCC[C@H](C)Oc2ccc(NC(=O)Nc3ccc4c(c3)OCO4)cc2C1=O | 0.253% (inactive)
N#Cc1cccc(-c2ccc(C3[C@@H]4CN(C(=O)c5ccccn5)C[C@H]3N4)cc2)c1 (some centres undefined) | -41.5% (inactive)
Cc1ccc(C)c(S(=O)(=O)N(C(=O)c2ccncc2)c2ccc(OC(=O)c3ccncc3)cc2)c1 | -5.33% (inactive)
O=c1[nH]c(CSc2ccccn2)nc2c1oc1ccccc12 | -1.81% (inactive)
Cc1csc(NC(=O)c2ccc(N3CCCC3=O)cc2)n1 | -7.61% (inactive)
Cc1ccc(C(=O)Nc2ccc3c(c2)OCCO3)cc1 | -6.32% (inactive)
CCCCc1ccc(NC(=O)c2cnccn2)cc1 | 4.4% (inactive)
Cc1cnc(NC(=O)COc2ccccc2Cl)s1 | -1.6% (inactive)
O=C(Nc1ccc(-c2nc3cccnc3s2)cc1)C1CCCO1 (centres undefined) | -1.84% (inactive)
CCOc1ccc(C(=O)Nc2nnc(SCC(=O)NCC3CCCO3)s2)cc1 (centres undefined) | 32.3% (inactive)
O=C1CC(c2ccc3c(c2)OCO3)Sc2nc3ccccc3n21 (centres undefined) | -3.59% (inactive)
C[C@H]1CCCCO[C@@H](CN(C)C(=O)Nc2ccc(F)cc2)[C@@H](C)CN([C@@H](C)CO)C(=O)c2cc(NC(=O)C3CCCCC3)ccc2O1 | 21% [at 23.5 µM] (inactive)

SMILES | activity change, negative = cytotoxicity
CC(=O)N1CCCCN2[C@H](CO)[C@H](c3ccc(-c4cccc(C)c4)cc3)[C@@H]2C1 | 4.34% (inactive)
CC(=O)c1ccc(NC(=O)c2noc3c2CCC3)cc1 | -3.44% (inactive)
CN1c2ccc(-c3ccc(F)cc3)cc2[C@H]2[C@H](CCN2C(=O)Nc2ccc(F)cc2)[C@H]1CO | 5.64% (inactive)
CCCc1nc(SCC(=O)N2CCC(Cc3ccccc3)CC2)c2c(=O)n(C)c(=O)n(C)c2n1 | -4.75% (inactive)
COCCOc1cc(NCc2ccccc2)c2ncn(C(C)C)c2c1 | 11.2% (inactive)
Cc1ccc(S(=O)(=O)Nc2ccc3c(c2)CC(=O)N([C@H](C)CO)C[C@H](C)[C@H](CN(C)Cc2ccc(Cl)c(Cl)c2)O3)cc1 | -10.5% [at 23.5 µM] (inactive)
Cc1cccc(-c2ccc([C@H]3[C@@H](CO)N4CCCCN(C(=O)c5ccc6c(c5)OCO6)C[C@@H]34)cc2)c1 | -30.7% (inactive)
CCc1cc(-c2ccc3c(c2)COc2c4ccccc4nn2-3)on1 | -3.23% (inactive)
Cc1ccc(Nc2nc3ccccc3s2)c(C)c1 | 3.76% (inactive)
N#C[C@@H]1[C@H](c2ccc(C#CC3CCCCC3)cc2)[C@@H](CO)N1C(=O)c1cccc(F)c1 | -11.4% [at 23.5 µM] (inactive)
Cc1ccc(C#N)c(SCc2nnc(-c3ccc(Cl)cc3)o2)n1 | -88.7% (inactive)
Nc1nccc(-c2cc(-c3ccc(Cl)cc3Cl)no2)n1 | -15.6% (inactive)
O=C(Nc1ccc(N2CCOCC2)cc1)c1cnccn1 | -1.59% (inactive)
CC(C)CCNC(=O)C(c1ccc(O)cc1)N(Cc1cccs1)C(=O)C1COc2ccccc2O1 (centres undefined) | -10.9% (inactive)
Clc1ccc(-c2cc(-c3ccccn3)on2)c(Cl)c1 | -5.66% (inactive)
C[C@H](CO)N1C[C@H](C)[C@H](CN(C)C(=O)Nc2cccc3ccccc23)OCCCC[C@H](C)Oc2ccc(NC(=O)CCC(F)(F)F)cc2C1=O | -24.7% (inactive)
CC1CCCN(c2ncnc3c2cnn3-c2ccc(Cl)cc2)C1 (centres undefined) | 77.2% (inactive)
Cc1ccccc1-c1ccc([C@H]2[C@@H](CO)N3CCCCN(S(=O)(=O)c4ccc(F)cc4)C[C@@H]23)cc1 | 27.6% [at 12 µM] (inactive)
COc1ccc(-c2cc(-c3ccccc3)no2)cc1 | -0.409% (inactive)

— PubChem BioAssay
